Common to all, as to test: NCI-60 one-dose screen, 48 h (100 = growth as untreated, 0 = no growth, -100 = all killed)
Details in all cases: 10 µM unless noted

Experiment [1] deals with NCI-H226 lung.
For experiment [2], the system named is NCI-H322M lung.
For experiment [3], the system named is HOP-62 NSCLC.
In experiment [4] the test system is NCI-H460 lung.
Experiment [5] relates to HOP-92 NSCLC.
The subject of experiment [6] is NCI-H522 lung.
The subject of experiment [7] is A549/ATCC NSCLC.
Experiment [8] concerns 786-0 renal.
Experiment [9] has as its system DU-145 prostate.
For experiment [10], the system named is K-562 leukemia.
Experiment [11] deals with MALME-3M melanoma.
Experiment [12] concerns MDA-MB-231 breast.
Experiment [13] concerns RXF 393 renal.
The test system of experiment [14] is SF-268 CNS.
Experiment [15] has as its system SF-295 CNS.
Experiment [16] deals with SF-539 CNS.
The test system of experiment [17] is UACC-257 melanoma.
In experiment [18] the test system is M14 melanoma.
For experiment [19], the system named is HCT-15 colon.
In experiment [20] the test system is COLO 205 colon.

Compounds without any hit were thinned out: in the full panel of roughly 83,000, 20% have a hit.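 Single-dose data. Exposure time 48 hours. Values below 10 considered active.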 Values without a mark were called inactive. Calls of active or inactive are those of the source.

As to `CC(O)C(NC(=O)C1CCCN1C(=O)CNC(=O)C1CC(=O)NCC(=O)NC(Cc2c[nH]c3ccccc23)C(=O)NC(Cc2ccc(O)cc2)C(=O)NCC(=O)NC(CO)C(=O)NC(CCC(N)=O)C(=O)NC(Cc2c[nH]c3ccccc23)C(=O)N1)C(=O)NCC(=O)NC(CCC(N)=O)C(=O)NC(CCCNC(=N)N)C(=O)NC(CC(=O)O)C(=O)O` (configuration not stated), the growth in experiment [1] is 107%; in experiment [2] it was 95.2%; in [3], 105%; in experiment [4] it was 105%; in [5] it was 94%; in [6] it was 94.9%. The growth is 105% in experiment [7]; 108% in [8]; 104% in experiment [9]; 94.9% in experiment [10]; 95.5% in experiment [11]; 98.6% in experiment [12]. The growth was 116% in experiment [13]; 103% in [14]; 102% in [15]; 96% in [16]; 102% in [17]; 91.1% in experiment [18]. Also, in [19], the growth is 99.5%.

As for `Clc1ccc2c(NCCCN3CCOCC3)c3oc4ccc(Cl)cc4c3nc2c1`, the growth in experiment [1] was 38.4%; in experiment [2], 48.5%; in experiment [3], 67.2%; in experiment [4], 13%; in experiment [5] it was 43.6%; in [6], 44.9%. The growth in experiment [7] is 53.9%; in [8], -22.4% (active); in experiment [9] it was 57.2%; in experiment [10], 2.23% (active); in experiment [11] it was 89.3%; in experiment [12] it was 50.3%. The growth in [13] was 22.2%; in experiment [14] it was 68.5%; in experiment [15], 35%; in [16], 41.7%; in [17], 102%; in experiment [18], 97.5%. Further, the growth in experiment [19] was 4.4% (active).

As for `Cc1cccc2sc(/N=C(\N)C(Cl)(Cl)Cl)nc12`, the growth in [1] is 100%; in experiment [2], 103%; in experiment [3] it was 81.5%; in [4], 100%; in experiment [5], 101%; in experiment [6], 95.7%. For the same molecule, the growth in experiment [7] was 92.2%; in experiment [8], 93.9%; in experiment [20], 110%; in [9] it was 92.2%; in [10], 100%; in [11] it was 102%. The growth in [12] was 96.2%; in experiment [13] it was 120%; in [14] it was 94.5%; in experiment [15], 94.4%; in experiment [16], 99.4%; in experiment [17], 104%. In addition, the growth in experiment [18] was 101%; in experiment [19], 102%.

As to `N#Cc1c(-c2ccc(F)cc2)nc2c(C#N)c(Nc3ccccc3)nn2c1N`, the growth in [1] was 112%; in [2], 105%; in experiment [3], 97.3%; in experiment [4], 106%; in experiment [5] it was 92.5%; in experiment [6], 97.9%. Moreover, the growth in experiment [7] is 101%; in experiment [8] it was 86.9%; in [20], 110%; in [9], 103%; in experiment [10], 99.5%; in experiment [11] it was 113%. Also, the growth in experiment [12] is 109%; in experiment [13] it was 110%; in [14] it was 95.3%; in experiment [15], 99.3%; in [16] it was 97.3%; in experiment [17], 106%. The growth in experiment [18] was 109%; in experiment [19], 98.7%.

On to `N[C@@H](Cc1cn(-c2c3ccccc3nc3ccccc23)nn1)C(=O)O`, for which the growth in experiment [1] is 103%; in [2], 98.3%; in experiment [3], 96.6%; in experiment [4], 111%; in experiment [5], 108%; in experiment [6], 105%. For the same molecule, the growth in [7] was 102%; in experiment [8], 105%; in experiment [9], 105%; in experiment [10] it was 88%; in experiment [11] it was 103%; in experiment [12] it was 97.4%. Besides, the growth in experiment [13] is 114%; in [14], 101%; in experiment [15] it was 105%; in [16] it was 90.8%; in experiment [17] it was 106%; in [18], 107%. Moreover, the growth in experiment [19] was 85.4%.

As for `Cc1cc2nc3c4cc(Cl)ccc4n(CC(=O)NCCN(C)C)c3nc2cc1C`, the growth was 25.7% in experiment [1]; 83.7% in experiment [2]; 73.7% in [3]; -69.9% (active) in [4]; 57.1% in [5]; 91.8% in [6]. Further, the growth in experiment [7] was 89.4%; in experiment [8], -92.4% (active); in experiment [20], 76.8%; in experiment [9], 94.4%; in experiment [10] it was -32.9% (active); in experiment [11], -66.9% (active). Also, the growth in [12] was 53.2%; in experiment [13] it was 61.1%; in experiment [14], 83%; in experiment [15], 93.5%; in experiment [16], 21.8%; in experiment [17], 105%. Also, the growth in experiment [18] is -88.7% (active); in experiment [19], -7.4% (active).

Turning to `CCCCCCNC(=O)Oc1ccc(/C(=C(/C)c2ccccc2)c2ccc(OCCN3CCCCCC3)cc2)cc1`, the growth in experiment [1] is 76.7%; in [2], 87.5%; in experiment [3], 78.6%; in [4], 6.58% (active); in experiment [5] it was 12.5%; in [6] it was 85%. Also, the growth in experiment [7] is 63.1%; in [8], -0.48% (active); in [20] it was 21.7%; in experiment [9], 68.2%; in experiment [10], -9.12% (active); in [11], 12.2%. Further, the growth in experiment [12] was 41.7%; in experiment [13] it was 9.02% (active); in experiment [14], 62.2%; in experiment [15], 36.3%; in experiment [16], 11.1%; in [17], -2.81% (active). Further, the growth in experiment [18] was -39.7% (active); in experiment [19] it was 9.9% (active).

Values taken from PubChem BioAssay (NCI).
